# High-throughput results (PubChem)
# NLRP3 yeast inh: blocks the NALP3 inflammasome reconstituted in yeast; Yeast reconstituted NLRP3/ASC/caspase-1, beta-gal luminescence, 24 h; AID 2825; inhibition, % at 10 µM; 330,000 compounds, 0.39% hits;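 active means inhibition of 50% or more; inactive means inhibition below 50%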;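 further: plate controls were induced DMSO wells for no effect and uninduced yeast grown without galactose for full effect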
# TIM10 inh: growth inhibitors of TIM10 yeast strain. S. cerevisiae TIM10 strain growth, BacTiter-Glo luminescence, 24 h. inhibition, % at 10 µM. 330,000 compounds, 1.4% hits. AID 463195;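 active means inhibition of 40% or more at the single tested concentration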;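 further: wild-type TIM10 isogenic control strain grown at permissive 25 °C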
# tim10-1 inh: tim10-1 yeast growth inhibition; S. cerevisiae tim10-1 ts strain growth, BacTiter-Glo, 24 h; 330,000 compounds, 2.2% hits; AID 463190; inhibition, % at 20 µM;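 active means inhibition of at least 40%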;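 further: mutant grown at 25 °C; 0% = DMSO wells with yeast and 100% = wells holding no yeast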
# tim23-1 inh: tim23-1 yeast growth inhibition; S. cerevisiae tim23-1 growth, BacTiter-Glo luminescence, 24 h; inhibition, % at 20 µM; 330,000 compounds, 1.3% hits;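 active means growth inhibition of the mutant yeast at or above 50%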;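 further: temperature-sensitive mutant grown at 25 °C; plate controls were DMSO-treated mutant yeast for no effect and medium wells lacking yeast for full effect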
# PfHsp90 set2: reduces growth (ATP signal) of yeast expressing P. falciparum Hsp90; S. cerevisiae expressing PfHsp90, BacTiter-Glo ATP, 48 h; yeast lacking PDR1 and PDR3 efflux regulators; 310,000 compounds, 0.32% hits; inhibition, % at 9.4 µM; AID 504621;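 active means every replicate shows inhibition above about 80%, whatever the replicate mean, limit read from the data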;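 further: 0% = DMSO neutral controls and 100% = 20 µM radicicol positive controls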
# tim23-1 conf: tim23-1 yeast growth inhibition, confirmed | inhibition, % at 20 µM | shares compounds with tim23-1 inh | 4,400 compounds, 83% hits | S. cerevisiae tim23-1 growth, BacTiter-Glo luminescence, 24 h;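 active means inhibition above about 39% in either of two replicate wells at 20 µM, limit read from the data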;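 further: temperature-sensitive tim23-1 mutant grown at 25 °C; 0% = DMSO wells with yeast and 100% = medium wells without yeast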
# Starred values were filed as active, the others as inactive; x = no result given. Most compounds without a hit are left out; they make up all but 3.7% or so of the library.
SMILES,NLRP3 yeast inh,TIM10 inh,tim10-1 inh,tim23-1 inh,PfHsp90 set2,tim23-1 conf
CC(=O)c1ccc(O)c(CC=C(C)C)c1O,14,-5,28,16,x,x
S=C(NCCSCc1c(Cl)cccc1Cl)Nc1ccccc1,39,40,35,50*,x,51*
CC/C(=N\NC(=O)C1CCCC1)c1cccc(Br)c1,6,7,11,25,-18,x
Cc1cc(=O)oc2cc(Oc3ccc([N+](=O)[O-])cc3[N+](=O)[O-])ccc12,17,30,21,55*,-24,43*
CCN(CC)CCOC(=O)c1ccc(NC(=O)C2(c3ccccc3)CCCC2)cc1,2,10,0,95*,-1,5
CSC1=N/C(=C\c2ccc(C)cc2)C(=O)S1,16,9,29,61*,17,56*
Cn1cc(Br)c(C(=O)Nc2c(F)c(F)c(F)c(F)c2F)n1,-1,15,2,11,3,x
O=C(O)COc1ccc(/C=N/n2cnc3scc(-c4cccs4)c3c2=O)cc1,x,x,x,x,-2,x
COc1ccc(NC(=O)Nc2nc3c(s2)CCCC3)cc1,6,24,20,63*,23,50*
CC1=NN(c2ccc(Cl)c(C(=O)O)c2)C(=O)/C1=C\c1ccc(-c2ccc(C(=O)O)cc2)o1,x,x,x,x,-9,x
Cc1nc(SCC(=O)NC2CCS(=O)(=O)C2)c2c(C)c(C)sc2n1 (stereo not drawn),4,6,5,6,10,x
COc1ccc(N2CCN(CCC(=O)c3ccc4ccccc4c3)CC2)cc1,9,25,39,69*,22,57*
CC(C)(C)CN1CCC(Oc2cccc(C(=O)N3CCNC(=O)C3(C)C)c2)CC1,3,-4,13,13,5,x
COc1ccccc1-c1sc2ccccc2c1-c1ccc(O)cc1,15,33,-19,55*,114*,4
CC(=O)Nc1ccccc1C(=O)N1CCN(Cc2ccccc2)CC1,22,7,7,9,-10,x
O=C(COC(=O)C12CC3CC(CC(Cl)(C3)C1)C2)Nc1ccccc1,13,13,0,54*,1,46*
CCCCOP(=O)(OCCCC)C1(C)CC(=O)CC(C)(C)C1 (stereo not drawn),x,x,x,x,-3,x
CN1CCN(c2ccc(NC(=O)c3cccs3)cc2)CC1,18,3,-11,-5,-5,x
Cc1cc(C)c(CC(=O)c2ccccc2)c(C)c1,x,x,x,x,15,x
COc1ccc(S(=O)(=O)Nc2c(C)cc(C)cc2C)c2cccnc12,-1,6,4,8,19,x
Cc1ccccc1OCCC(=O)OCC(=O)Nc1c(C)nn(-c2ccccc2)c1C,20,5,25,28,46,x
CC1CCCN(S(=O)(=O)c2ccc3[nH]c4c(c3c2)CCCC4)C1 (stereo not drawn),13,33,32,56*,30,56*
COc1cccc(CN2CCN(S(=O)(=O)c3ccc(Br)cc3)CC2)c1,24,4,17,21,x,x
O=C(N/N=C/C(Cl)=C/c1ccccc1)c1ccco1,50,-22,-49,64*,14,7
Cc1nccn1CCCNCc1c(C(=O)N2CCCCCCC2)nc2ccc(Cl)cn12,-6,-28,14,-1,9,x
SMILES,NLRP3 yeast inh,TIM10 inh,tim10-1 inh,tim23-1 inh,PfHsp90 set2,tim23-1 conf
CCNc1nc(N)c(C(=O)C23CC4CC(CC(C4)C2)C3)s1,6,28,31,61*,3,54*
O=c1[nH]c(SCc2ccccc2Cl)nc2c1CCC2,22,22,24,30,x,x
CS/C(Nc1cc(Cl)ccc1Cl)=C(/C#N)C(=O)c1ccco1,1,25,33,59*,-5,52*
COc1cc2sc3cc(NCc4ccc(C)o4)ccc3c(=O)c2cc1OC,30,14,20,58*,x,72*
Cc1cnc(NC(=O)c2sc(Nc3ccccc3)nc2N)o1,-3,36,-2,53*,8,55*
O=C(COC(=O)COc1ccccc1)Nc1ncc([N+](=O)[O-])s1,16,10,-5,-2,0,x
COc1ccccc1[C@H]1C(c2ccccc2)=NN(c2ccccc2)[C@@H]1CO,x,11,21,50*,-6,39*
